# Screens (PubChem)
# EBI2 antag = blocks human EBI2 receptor beta-arrestin signaling. P32249. EBI2 beta-arrestin recruitment, luminescence, 7a,25-OHC stimulated. inhibition, % at 5 µM. 0.81% of 360,000 active. AID 651636; in the data active means inhibition above about 38%;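 further: enzyme fragment complementation signal reports receptor beta-arrestin coupling in cells; 0% = agonist plus DMSO wells and 100% = wells without agonist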
# Target sequence (P32249 whole entry, looked up, the tested form may be a part): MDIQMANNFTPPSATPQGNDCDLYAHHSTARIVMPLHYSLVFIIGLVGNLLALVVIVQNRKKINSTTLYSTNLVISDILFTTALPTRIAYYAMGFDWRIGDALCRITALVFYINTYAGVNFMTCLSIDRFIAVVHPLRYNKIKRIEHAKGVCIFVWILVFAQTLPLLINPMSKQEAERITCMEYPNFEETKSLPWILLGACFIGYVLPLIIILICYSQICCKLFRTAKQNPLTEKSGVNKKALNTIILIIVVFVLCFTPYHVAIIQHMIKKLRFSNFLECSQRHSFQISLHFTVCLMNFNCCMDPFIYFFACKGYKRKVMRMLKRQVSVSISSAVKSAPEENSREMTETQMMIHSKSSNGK
# SKKanGAS inh = inhibitors of SKKanGAS S. pyogenes growth in kanamycin (SK-promoter or general growth effect) | 1.3% of 300,000 active | inhibition, % at 7.5 µM | BacTiter-Glo, 6 h | AID 1662;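 active means mean replicate score, as percent of positive control median, at least 50; inconclusive means mean below 50 but one replicate at or above 50; inactive means mean and every replicate below 50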;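 further: strain carries kanamycin resistance gene driven by streptokinase promoter and grows in 40 µg/ml kanamycin; loss of luminescence reflects streptokinase promoter inhibition or plain growth inhibition; 0% = median of DMSO wells and 100% = positive control at its reference dose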
# PfHsp90 set2 = reduces growth (ATP signal) of yeast expressing P. falciparum Hsp90. S. cerevisiae expressing PfHsp90, BacTiter-Glo ATP, 48 h; yeast lacking PDR1 and PDR3 efflux regulators. inhibition, % at 9.4 µM. 0.32% of 310,000 active. AID 504621;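 active means every replicate shows inhibition above about 80%, whatever the replicate mean, limit read from the data; inconclusive means mean inhibition reaches the set limit but some replicate falls short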;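 further: 0% = DMSO neutral controls and 100% = 20 µM radicicol positive controls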
# TIM10 inh = growth inhibitors of TIM10 yeast strain | S. cerevisiae TIM10 strain growth, BacTiter-Glo luminescence, 24 h | inhibition, % at 10 µM | 1.4% of 330,000 active;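 active means inhibition of 40% or more at the single tested concentration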;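 further: wild-type TIM10 isogenic control strain grown at permissive 25 °C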
# tim10-1 inh = tim10-1 yeast growth inhibition | S. cerevisiae tim10-1 ts strain growth, BacTiter-Glo, 24 h | inhibition, % at 20 µM | 2.2% of 330,000 active;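 active means inhibition of at least 40%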;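 further: mutant grown at 25 °C; 0% = DMSO wells with yeast and 100% = wells holding no yeast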
# tim23-1 inh = tim23-1 yeast growth inhibition; S. cerevisiae tim23-1 growth, BacTiter-Glo luminescence, 24 h; inhibition, % at 20 µM; 1.3% of 330,000 active; AID 463212;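 active means growth inhibition of the mutant yeast at or above 50%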;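 further: temperature-sensitive mutant grown at 25 °C; plate controls were DMSO-treated mutant yeast for no effect and medium wells lacking yeast for full effect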
# An asterisk follows results filed as active; ? = inconclusive; . = no result given. Compounds with a hit are over-represented: about 4.7% of the library has one in this group of screens.
SMILES,EBI2 antag,SKKanGAS inh,PfHsp90 set2,TIM10 inh,tim10-1 inh,tim23-1 inh
COc1ccc2c(Cl)c(C(=O)NN3CCN(C)CC3)sc2c1,5,-2,3,-1,10,-8
COc1ccc(NC(=O)c2nc(S(=O)(=O)Cc3cccc(C)c3)ncc2Cl)c(OC)c1,50*,3,-8,19,32,35
CCOC(=O)C1CSC(CC(=O)Nc2ccc(OC(F)(F)F)cc2)C(=O)N1 (stereo not drawn),4,0,7,12,2,0
COC(=O)C1CCN(C(=O)Nc2ccc(OC)cc2)CC1,8,-4,-8,-1,11,-2
COc1ccccc1NC(=O)c1ccc(NC(=O)CSc2ncn[nH]2)cc1,-2,8,-5,3,6,2
N#CCc1ccc(OC(=O)c2ccncc2)cc1,-6,-4,-33,3,-8,-1
CC1(C)Cc2c(cnn2-c2ccccc2)C(NC(=O)CCCn2cncn2)C1 (stereo not drawn),5,-7,-2,8,3,3
O=C(CSc1nnc(COc2ccc(Cl)cc2)o1)N(c1ccccc1)C1CCS(=O)(=O)C1 (stereo not drawn),11,.,.,.,.,.
C/C(=N\Nc1ccc(Cl)c(C(=O)O)c1)c1ccc(Br)s1,1,58*,4,8,10,7
CC(C)(C)C(=O)c1c(N)[nH]c(C(=O)c2ccccc2)c1-c1ccccc1Br,-1,.,.,.,.,.
CC(C)C(C(=O)Nc1nccs1)c1ccc(Cl)cc1 (stereo not drawn),-1,60*,-57,-10,-5,15
CN(C)/C=C/C(=O)c1ccc2noc(-c3cccc(F)c3)c2c1,5,-2,107*,-2,26,19
COc1ccccc1OCCCCCc1c(C)n[nH]c1C,-7,66*,11,17,17,14
O=C(Nc1ccc(S(=O)(=O)N2CCCC2)cc1)c1ccc(F)cc1,0,.,11,.,.,.
O=C(NCCc1c[nH]c2ccccc12)c1ccc2c(c1)OCO2,-2,2,13,11,-30,-1
C/C(=N\NC(=O)CSc1nc(C)cc(C)n1)c1ccc2c(c1)OCCO2,-10,1,-1,8,13,10
O=[N+]([O-])c1ccc(O)c(-c2cc(C(F)(F)F)nc(-c3ccccc3)n2)c1,10,94*,14,21,10,1
Cn1nnnc1SCC(=O)Nc1nc(-c2ccccc2)c(-c2ccccc2)o1,3,59*,-3,11,17,13
c1ccc2c(CN3CCOCC3)csc2c1,5,-2,-80,-2,6,7
Cn1cnnc1SCc1ccc(C(=O)N=Nc2c(O)n(Cc3ccc(Cl)cc3)c3ccccc23)cc1,33,57*,-1,16,18,28
COc1ccc2c(=O)c(-c3ccc(OC)c(OC)c3)coc2c1,10,1,15,8,28,10
COc1ccc(NC(=O)C(=O)N/N=C/c2cccnc2)c(OC)c1,-12,-8,14,6,5,9
COc1ccc(S(=O)(=O)N2CCCC(N(C)CCc3ccccc3)C2)cc1OC (stereo not drawn),-7,-4,-17,2,14,23
CN(C(=O)c1cc(COc2ccc(F)cc2Cl)on1)C1CCCc2ccccc21 (stereo not drawn),3,5,-12,26,26,19
CCOc1cc([N+](=O)[O-])cc(/C=N/NC(=O)c2c(-c3ccccc3)noc2C)c1O,12,92*,-40,-28,29,10
SMILES,EBI2 antag,SKKanGAS inh,PfHsp90 set2,TIM10 inh,tim10-1 inh,tim23-1 inh
Cc1ccc(NC(=O)c2nc(S(=O)(=O)Cc3ccccc3)ncc2Cl)cc1,34,15,104*,-59,-114,50
Cc1cc(COC(=O)C2N3C(=O)[C@@H](NC(=O)COc4ccccc4)[C@H]3SC2(C)C)on1 (stereo partly drawn),10,103*,-22,12,21,23
COc1ccc(NC(=O)CN2CCN(S(=O)(=O)c3ccc(Cl)cc3)CC2)cc1Cl,38*,2,-10,-16,-14,-1
Cc1ccccc1NC(=O)c1nc(S(C)(=O)=O)ncc1Cl,24,12,2,31,39,33
COc1ccc(/C=C/C(=O)NC(=S)NNC(=O)Cc2cccs2)cc1,8,109*,0,2,-3,-38
CSc1nc(Oc2ccc3ccccc3c2)c2sccc2n1,-10,54*,4,-3,7,8
